Experimental data as given in PubChem BioAssay (NCI).
About 79,000 compounds went through this panel and 15% of them were active in at least one assay; those are over-represented in the sample as a whole. Activity calls are given as the source filed them. Cut-off read from the data, not from the text of the source: active = growth inhibition above about 70%; inactive = the rest.

Legend:
[1] = NCI Yeast Anticancer Drug Screen. Data for the rad50 strain (AID 155);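 note: 0% = growth of vehicle-only cultures of the same strain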; conditions: S. cerevisiae rad50 strain growth inhibition; at 50.0 µM; active compounds read high
Outline: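 Growth of the mutant yeast was measured after compound exposure and referenced to vehicle-treated cultures.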

[2] = NCI Yeast Anticancer Drug Screen. Data for the mec2-1 strain (AID 157); conditions: S. cerevisiae mec2-1 strain, at 50.0 µM, active compounds read high
Outline: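 Using mec2-1 yeast: add compound, measure growth, express inhibition versus vehicle-treated cultures.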

[3] = NCI Yeast Anticancer Drug Screen. Data for the sgs1 mgt1 strain (AID 161);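 note: 0% = growth of cultures given vehicle only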; conditions: S. cerevisiae sgs1 mgt1 strain, at 50.0 µM, active compounds read high
Outline: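 Compounds are added to genetically altered yeast, and growth is compared with cultures given vehicle alone to give percent inhibition.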

[4] = NCI Yeast Anticancer Drug Screen. Data for the bub3 strain (AID 167); conditions: S. cerevisiae bub3 mutant strain, at 50.0 µM, active compounds read high
Outline: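 Whole-cell yeast assay. The mutant strain was incubated with compounds, and growth inhibition was determined by comparison with vehicle-treated cells.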

[5] = NCI Yeast Anticancer Drug Screen. Data for the mlh1 rad18 strain (AID 175); conditions: S. cerevisiae mlh1 rad18 strain growth inhibition; at 50.0 µM; active compounds read high
Outline: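 Steps: expose repair-defective yeast to compound; measure growth; express inhibition against vehicle-treated controls.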

[6] = NCI Yeast Anticancer Drug Screen. Data for the cln2 rad14 strain (AID 165);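 note: 0% = growth equal to vehicle treated cultures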; conditions: S. cerevisiae cln2 rad14 strain, at 50.0 µM, active compounds read high
Outline: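 Yeast strain cln2 rad14, bearing defects in cell cycle control and DNA repair, serves as the test system; values reflect growth inhibition compared with vehicle.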

Measured: growth inhibition

CN1CCCN(C(=O)N(c2ccccc2)c2ccccc2)CC1
inactive: [1] -19.3% | [2] -12.8% | [3] 7.45% | [4] -5.65% | [5] 7.4%

CCOc1nc2ccc(N)cc2s1
inactive: [1] 19.6% | [2] -9.55% | [3] 3.25% | [4] 11.4% | [5] -12.3%

COC(=O)C1CSCN1 (stereo not given)
inactive: [1] -23.9% | [2] -4.3% | [3] -26.9% | [4] -3.5% | [5] -12.8%

Nc1c(Br)c(Br)cc2c1-c1ccc(Br)cc1C2
inactive: [1] 8.2% | [2] 3.75% | [3] -2.65% | [6] 8.75% | [5] -4.7%

CCOc1ccccc1NC(=O)C(=O)CC(=O)c1sc(Nc2nnc(-c3ccc(Cl)c(Cl)c3)o2)nc1C
inactive: [1] 20.5% | [2] -11.6% | [3] 21.1% | [4] 31.4% | [5] 17.8%

CCCCCCCCCSc1nc2ccccc2s1
inactive: [1] 12.8% | [2] 6.25% | [3] 18.2% | [4] 14.5% | [5] -10.1%

CC(=O)Nc1ccc(CCNC(=O)c2ccc3ccccc3c2O)cc1
inactive: [1] -21.8% | [2] -33.1% | [3] -15.2% | [4] -11.8% | [5] -13.4%

CCOC(=O)/C(=C\c1ccccc1)NC(=O)c1ccccc1
inactive: [1] 5.4% | [2] -2.75% | [3] -2.35% | [4] 20% | [5] 4.85%

CN(C)CC1CCC2=C(C1=O)C(c1ccccc1)C1=C(CCC(CN(C)C)C1=O)O2 (stereo not given)
inactive: [1] 1.55% | [2] 2.1% | [3] -1.7% | [4] 4.3% | [5] 3.7%

C[N+](C)(C)CCc1ccccc1
inactive: [1] 1.9% | [2] -3.15% | [3] -0.85% | [4] -12.9% | [5] 16.1%

CC(C)N(CC(=O)O)CC(=O)O
inactive: [1] -0.95% | [2] -13.4% | [3] -21.1% | [4] -22.9% | [5] -16.4%

Nc1ccc(Cl)cc1C(=O)N1CCN(c2ccc([N+](=O)[O-])cn2)CC1
inactive: [1] 33.5% | [2] 16.2% | [3] 51.4% | [4] 42.9% | [5] 18.8%

c1ccc(B2O[C@H]3CCCC[C@@H]3O2)cc1
inactive: [1] 2.15% | [2] 13.9% | [3] -1.3% | [4] 1.25% | [5] 21.4%

O=C1NC(N2CCCCC2)=N/C1=C\c1ccccc1
inactive: [1] 25.7% | [2] -8.45% | [3] -6.1% | [4] -10.5% | [5] -16.4%

C=CCN1C(=O)c2ccccc2C1=O
inactive: [1] 24.3% | [2] -3.2% | [3] 11.6% | [4] 22.6% | [5] 21.6%

C=CCOC(=O)CC(=C)C(=O)OCC=C
inactive: [1] 8.5% | [2] 26.4% | [3] -8.95% | [4] -5.65% | [5] -3.55%

N#CC(C#N)c1ccc(C(C#N)C#N)cc1
inactive: [1] -9.15% | [2] -6.75% | [3] 0.25% | [4] -12.3% | [5] -1.55%

CCCOC(=O)Nc1cccc(Cl)c1
inactive: [1] 49.5% | [2] -8.7% | [3] 13.6% | [6] -9.95% | [5] 12.4%

N=C(N)N1CCc2ccccc2C1
inactive: [1] -5.55% | [2] 7.3% | [3] -2% | [4] -28.9% | [5] 2.65%

O=C1C=CC(=O)N1n1c(-c2ccccc2)n[nH]c1=O
inactive: [1] 4.05% | [2] -15.6% | [3] -16.9% | [4] -8% | [5] -53.6%

O=P(O)(O)OC1C(OP(=O)(O)O)C(OP(=O)(O)O)C(OP(=O)(O)O)C(OP(=O)(O)O)C1OP(=O)(O)O.[Cu+2] (stereo not given)
inactive: [1] -18.1% | [2] -18.8% | [3] -14.7% | [4] -9% | [5] -19.4%

COc1ccc(Cc2cc(OC)c(OC)c(OC)c2)cc1
inactive: [1] 13.2% | [2] -0.3% | [3] 7.7% | [4] 31.8% | [5] -27.6%

COCCCNc1ncnc2c1cnn2-c1ccc(Cl)cc1
inactive: [1] -1.3% | [2] -4.75% | [3] -0.25% | [4] -9.45% | [5] -4.45%

COC(=O)/C=C\CC(=O)OC
inactive: [1] 2.75% | [2] -5% | [3] -19.9% | [4] -11% | [5] -0.65%

C/C(CC(=O)NC1=CC=C(NC(=O)C/C(C)=N\Nc2ccccc2)CC1)=N/Nc1ccccc1
inactive: [1] 8.65% | [2] 12% | [3] -18.8% | [4] -0.1% | [5] 13.7%

COCC1OC(n2cc(C)c(=O)n(C)c2=O)CC1OC (stereo not given)
inactive: [1] 1.2% | [2] 7.2% | [3] 19.9% | [4] 24.4% | [5] 8%

COc1ccc(OC)c(NC(=O)Nc2ccc(I)cc2)c1
inactive: [1] 46.8% | [2] 42% | [3] 33.9% | [6] 15.1% | [5] 56%

COc1ccc(-n2c(CCCC(=O)O)nc3c2C(=O)c2ccccc2C3=O)cc1
inactive: [1] 20.4% | [2] 23.8% | [3] 25.5% | [4] 25.1% | [5] 33.5%

O=C1CCC(=O)N1Cl
inactive: [1] 1.05% | [2] -1% | [3] -3.6% | [4] -5.75% | [5] -13.8%

[N-]=[N+]=Nc1ccnc2c(C(F)(F)F)cccc12
inactive: [1] -19.9% | [2] -18.1% | [3] -8% | [4] -14.3% | [5] -2.45%

COC(=O)c1nc(N)nc(C(=O)OC)c1C(=O)c1ccncc1
inactive: [1] -12.2% | [2] -19.9% | [3] 0.1% | [4] -24.9% | [5] -4.45%

O=C1c2ccccc2C(c2ccccc2)C1c1ccccc1 (stereo not given)
inactive: [1] 22.8% | [2] 15.9% | [3] 17.6% | [6] -16.6% | [5] 0.8%

COc1ccc(CC2(Cc3ccc(OC)cc3)CCOC2=O)cc1
inactive: [1] -23.1% | [2] -31.9% | [3] -16.1% | [4] 2.25% | [5] -31.4%

CC(=O)NNc1nc(C)c(C(/C=C/c2ccc(/C=C/C(=N\NC(=O)c3ccncc3)c3sc(NNC(C)=O)nc3C)cc2)=N/NC(=O)c2ccncc2)s1
inactive: [1] -16.6% | [2] -7.35% | [3] -8.95% | [4] 1.4% | [5] -13.3%

CCCCN1C[C@H](OC(=O)CCC)[C@@H](OC(=O)CCC)[C@H](OC(=O)CCC)[C@H]1COC(=O)CCC
inactive: [1] -18.4% | [2] -15.7% | [3] -11% | [4] -23.9% | [5] -15.7%

CCN(CC)CCC(O)(Cc1ccccc1)c1cccc(Cl)c1 (stereo not given)
inactive: [1] 21.6% | [2] 7.95% | [6] -67.5% | [4] 16.6% | [5] 21.4%

Cc1c[nH]c(=O)n(CC(=O)C2(O)CCC3C4CCC5=CC(=O)CCC5(C)C4CCC32C)c1=O (stereo not given)
inactive: [1] 5.25% | [2] -4.45% | [6] 13.2% | [4] -0.55% | [5] -1.35%

c1ccc(C2(c3ccccc3)CC([P+](c3ccccc3)(c3ccccc3)c3ccccc3)N=N2)cc1 (stereo not given)
active: [1] 99.3% | [2] 99.6% | [3] 99.7% | [4] 97.5% | [5] 99.5%

COc1ccc(CN=CN/C(C#N)=C(\N)C#N)cc1OC
inactive: [1] -21.2% | [2] -49.8% | [3] -28.6% | [4] 4.35% | [5] -23.6%
